Pf apPOL inh: Pf-apPOL DNA polymerase inhibition | Recombinant Pf-apPOL, molecular beacon fluorescence, 1.5 h | inhibition, % at 10 µM | 210,000 tested, 0.25% active | AID 1794808
mHTT-CaM PPI inh: inhibitors of human mutant huntingtin-calmodulin interaction. AlphaScreen His-mHTT/GST-CaM binding, luminescence. inhibition, % at 15 µM. 190,000 tested, 3.6% active. AID 1671202;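 note: 0% = both proteins with DMSO and 100% = one protein alone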
Numbers without * were called inactive; . = no result shown. The sample as a whole holds a higher share of hits than the screen did. Cut-off read from the data, not from the text of the source: active = inhibition above about 50%; inactive = the rest.

SMILES | Pf apPOL inh | mHTT-CaM PPI inh
COc1cccc(N2CCN(c3ncc4c(n3)CCN(Cc3cccc(F)c3)C4)CC2)c1 | -2.8 | 57.6*
COCC(=O)N1CCCn2nc(-c3cccc(C)c3)cc2C1 | -1.4 | -3.2
CCOC(=O)c1ccc(Oc2coc3c(CN4CCCCC4)c(O)ccc3c2=O)cc1 | -4.5 | -0.6
COc1ccc(C2=NN3C(C2)c2cc(Cl)ccc2OC3(C)C)cc1 (stereo not given) | -16.3 | 38.0
CC(C)(C)c1cc(CN2CCC(O)CC2)cc(C(C)(C)C)c1O | 13.5 | -3.9
CCc1nc(N2CCCCC2)c2c(C)nn(-c3ccccc3Cl)c2n1 | -3.0 | -21.9
COc1ccc(NC(=O)Cn2ccc3c(=O)[nH]ccc32)cc1Cl | 78.1* | 24.0
Cc1nn(-c2ccccc2)c2sc(C(=O)n3nnc4ccccc43)cc12 | -2.7 | 0.0
CCSC1=C(C#N)C2(CCCC2)C(C#N)=C(N)N1 | 1.5 | 2.0
COc1ccc(-c2nccc(C3CCCN(C(=O)c4cccs4)C3)n2)cc1 (stereo not given) | -4.6 | 10.9
O=C(NCc1ccccc1)c1ccc(-c2cccs2)nc1 | -6.7 | -14.8
O=C(NCc1ccc(N2CCCCCC2)nc1)c1ccccc1F | -1.6 | 18.8
N#CC1=C(N)N(c2ccc([N+](=O)[O-])cc2)C2=C(C(=O)CCC2)C1c1cccs1 (stereo not given) | -2.1 | 4.0
COC(=O)COc1ccc2c(c1)OC(=Cc1ccccc1Br)C2=O | 2.7 | 3.4
COc1cc(C=O)cc(I)c1OCc1cccc([N+](=O)[O-])c1 | 11.1 | 17.9
Cc1cc(C)c(OCC(O)Cn2cnc3cc(C)c(C)cc32)c(C)c1 (stereo not given) | 1.7 | 85.1*
CC(C)n1cc2cc(C(=O)N(C)Cc3ccccc3)sc2c1 | 0.6 | 86.2*
CSc1ccc(Cc2nnc(NC(=O)c3cc(C)oc3C)o2)cc1 | -4.5 | 48.3
O=C(O)c1cc([N+](=O)[O-])c(N2CCN(c3cccc(C(F)(F)F)c3)CC2)c([N+](=O)[O-])c1 | 84.0* | 47.0
COc1cc(NC(=O)c2ccccc2)c(OC)cc1NC(=O)COc1ccccc1 | -2.5 | 58.6*
Cc1ccc(C(=O)N2CCc3cn(C)c4cccc(c34)C2)cc1C | -2.7 | 79.0*
CCc1ccc(NC(=O)N2CC(CC)Oc3ccccc32)cc1 (stereo not given) | -3.1 | -11.5
Cc1cc2n(n1)CCC(=O)N2CCCC(=O)N1CCN(c2cc(Cl)ccc2C)CC1 | -5.5 | 83.9*
COc1cccc(C2=CC(c3ccccc3Cl)n3ncnc3N2)c1 (stereo not given) | -11.2 | -2.0
O=C(Nc1ccc(Cl)c(C(F)(F)F)c1)C(NS(=O)(=O)c1cccs1)c1ccccc1 (stereo not given) | -8.5 | 100.0*
SMILES | Pf apPOL inh | mHTT-CaM PPI inh
Nc1nc2n(n1)C(c1ccccc1)CC(c1ccccc1Cl)N2 (stereo not given) | -5.2 | 8.2
CC(C)C1C(=O)N(Cc2cn(CC3CCCCC3)nn2)CCS(=O)(=O)N1Cc1ccc(-c2cccc(CO)c2)cc1 (stereo not given) | -8.6 | 54.6*
Cc1ccccc1CC(=O)N1CCC(c2ccn3ncc(C(=O)N4CCCC4)c3c2)CC1 | 0.4 | 12.9
CC1C(=O)N(Cc2cn(CC3CCCCC3)nn2)CCS(=O)(=O)N1Cc1ccc(-c2ccc(F)cc2)cc1 (stereo not given) | 4.9 | 58.5*
COc1cc(NC(=O)Cc2ccc(OC)c(OC)c2)c2ncccc2c1 | -4.5 | 15.0
Cc1ccnc(N2CCCC(C(=O)N3CCN(c4ncccn4)CC3)C2)n1 (stereo not given) | -6.4 | -3.3
CCC(=O)NCc1nc2c(n1CC)CN(S(=O)(=O)c1ccc(F)c(C)c1)CC2 | -5.9 | 6.7
COCCNC(=O)C1(C)CCC(=O)N1CCc1c[nH]c2ccccc12 (stereo not given) | -0.9 | 2.1
COC(=O)c1cc2sccc2s1 | -2.1 | .
Cc1ccccc1N1CCN(CCOc2cccc(Cl)c2)CC1 | -5.3 | 93.2*
COc1cc(/C=C2\CCCC3=C2Nc2ncnn2C3c2ccc(O)c(OC)c2)ccc1O (stereo not given) | -4.7 | 22.0
COc1ccccc1NC(=O)N1CCc2ccccc21 | -8.6 | -3.0
COc1cccc(/C=C2\N=C(c3ccc(C(C)(C)C)cc3)OC2=O)c1 | -5.4 | 4.0
COc1ccc(NS(=O)(=O)c2ccc(NC(=O)c3cccnc3)cc2)nn1 | 0.1 | -12.0
O=C1C(=Cc2ccc(C(F)(F)F)cc2)CCC1=Cc1ccc(C(F)(F)F)cc1 | -9.5 | .
Cc1nn(-c2ccccc2Cl)c(=O)c2ccccc12 | -1.5 | -3.0
COc1cc(O)c(-c2c(C)cc(OC)c3c(OC)cccc23)c2c1C(C)NC(C)C2 (stereo not given) | -5.6 | .
COCC(=O)N1CCCC(COc2ccc(C(=O)N3CCCC3)cc2)C1 (stereo not given) | 4.9 | -0.6
O=C(c1cccc(F)c1)c1coc2ccc(Cl)cc2c1=O | -11.3 | 26.1
Cc1ccc(N2CC(NC(=O)NCCCn3ccnc3)CC2=O)cc1 (stereo not given) | -3.0 | 97.7*
CCCCC[C@H]1CN(Cc2ccc(OC)cc2)C(=O)[C@@H]1CC(=O)NCc1ccccc1 | 2.3 | 53.6*

Screening results as filed in PubChem BioAssay.
